# An excerpt weighted towards active compounds, which were near 2.4% of everything screened.
# Pol kappa inh: qHTS for Inhibitors of Polymerase Kappa; DNA polymerase kappa (Homo sapiens), Q9UBT6; purified Pol kappa, fluorescent DNA synthesis assay, 10 min; Potency, µM (top dose mostly 107 µM), inactives show at the highest dose activity, negative = inhibition, most hits filed as inhibitors; 400,000 tested, 0.53% active; AID 588579, 2011; note: % is set by controls: 0 for no effect and ±100 for the full control effect
# Target sequence (Q9UBT6 whole entry, looked up): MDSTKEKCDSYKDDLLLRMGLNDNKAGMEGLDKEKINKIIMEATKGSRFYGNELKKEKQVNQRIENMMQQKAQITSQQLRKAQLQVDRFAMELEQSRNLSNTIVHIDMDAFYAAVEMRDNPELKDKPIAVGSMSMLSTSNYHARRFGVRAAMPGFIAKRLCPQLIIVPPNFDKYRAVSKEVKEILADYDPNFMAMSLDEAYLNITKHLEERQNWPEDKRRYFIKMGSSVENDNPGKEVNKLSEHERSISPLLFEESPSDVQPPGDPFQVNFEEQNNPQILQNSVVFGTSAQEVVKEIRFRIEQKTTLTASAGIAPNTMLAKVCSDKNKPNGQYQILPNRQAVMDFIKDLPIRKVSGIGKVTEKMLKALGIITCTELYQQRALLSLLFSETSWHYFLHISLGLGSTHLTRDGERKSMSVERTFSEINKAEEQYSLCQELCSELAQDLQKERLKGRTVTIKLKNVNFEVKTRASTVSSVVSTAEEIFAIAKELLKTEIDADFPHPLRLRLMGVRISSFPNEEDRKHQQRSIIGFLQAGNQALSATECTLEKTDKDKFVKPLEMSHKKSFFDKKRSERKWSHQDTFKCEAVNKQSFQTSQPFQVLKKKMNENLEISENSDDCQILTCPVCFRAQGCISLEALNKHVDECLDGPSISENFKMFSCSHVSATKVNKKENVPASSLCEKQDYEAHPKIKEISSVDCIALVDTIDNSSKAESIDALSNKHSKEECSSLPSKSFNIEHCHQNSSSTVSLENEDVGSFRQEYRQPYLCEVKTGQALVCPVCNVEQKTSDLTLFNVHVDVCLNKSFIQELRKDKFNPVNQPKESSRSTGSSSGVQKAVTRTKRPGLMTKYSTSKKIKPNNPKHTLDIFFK
#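 Activity was followed as the change in fluorescence between reads at 0 and 10 min after starting the reaction with 50 nM substrate. Beforehand, 10 nM polymerase had been preincubated with compound for 15 min at room temperature.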
# POLB inh: qHTS Assay for Inhibitors of DNA Polymerase Beta; P06746; Pol beta primer extension/strand displacement, fluorescence kinetic; Potency, µM (series often up to 114 µM), inactives show at the highest dose activity change, negative = inhibition, hits mostly inhibitors; 340,000 tested, 1.3% active; note: % is set by controls: 0 for no effect and ±100 for the full control effect
#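 Preincubation: enzyme (10 nM) with compound, 15 min, RT. Reaction: substrate added to 50 nM final. Reads: 0 and 10 min. Analysis: normalized, Hill fit.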
# POLH inh: qHTS for Inhibitors of Polymerase Eta; recombinant Pol eta, fluorescent DNA replication assay; AID 588591, 2011; 390,000 tested, 1.2% active; DNA polymerase eta (Homo sapiens), Q9Y253; Potency, µM (doses to about 114 µM), for the others: top-dose activity change, negative = inhibition, most hits filed as inhibitors; note: % is set by controls: 0 for no effect and ±100 for the full control effect
#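 Pol eta at 10 nM preincubated with compounds 15 min at room temperature; reaction started with fluorescent substrate (50 nM final) and read kinetically at 0 and 10 min.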
# WRN helicase inh: qHTS for Inhibitors of WRN Helicase. Bifunctional 3'-5' exonuclease/ATP-dependent helicase WRN (Homo sapiens), Q14191. Potency, µM (doses to about 114 µM), for the others: at the highest dose activity change, negative = inhibition, actives largely listed as inhibitors. WRN helicase unwinding, fluorescent forked duplex, kinetic. AID 651768, 2012. 360,000 tested, 0.46% active; note: % is set by controls: 0 for no effect and ±100 for the full control effect; nearly all actives have a fitted effect of over 55% in size
#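 Primary qHTS, 1536-well format. 20 nM WRN + compound, 15 min RT; start with 100 nM forked fluorophore/quencher duplex, 2 mM ATP (final); kinetic read ex 525/em 598 nm.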
# FEN1 inhibitor: qHTS Assay for the Inhibitors of Human Flap endonuclease 1 (FEN1); P39748; Recombinant FEN1 flap cleavage, fluorescence, 15 min; Potency, µM (doses to about 114 µM), without a hit: at the top dose activity change, negative = inhibition, actives largely listed as inhibitors; 390,000 tested, 0.35% active; note: % is set by controls: 0 for no effect and ±100 for the full control effect; nearly all actives have a fitted effect of over 65% in size
#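 Recombinant FEN1 (10 nM) was preincubated with pin-transferred compounds for 15 min at room temperature, then flap DNA substrate (50 nM final) was added. Plates were read at 0 and 15 min, and normalized concentration–response data were fitted to a four-parameter Hill equation.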
# Pol iota inh: qHTS for Inhibitors of Polymerase Iota; Pol iota fluorescent replication assay, 10 min; Potency, µM (top dose mostly 115 µM), for the others: at the highest dose activity, negative = inhibition, most hits filed as inhibitors; 390,000 tested, 1% active; AID 588590, 2011
#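 Pol iota at 10 nM preincubated 15 min with compounds at room temperature; reaction started with fluorescent substrate, 50 nM final. Fluorescence read kinetically at 0 and 10 min; buffer-only wells as negative control.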
# Numbers without * were called inactive; ? = inconclusive; . = not tested or not shown; [ ] = dose if it differs, or a comment. Calls come from the whole dose curve; as a rule, active = well fitted curve in the direction sought with a large enough effect; inconclusive = small, poorly fitted or top-dose-only effect, or another doubt; inactive = no such curve, though single readings can be large; an effect the other way counts as inactive or inconclusive. Potency is the fitted concentration of half-maximal effect.
SMILES,Pol kappa inh,POLB inh,POLH inh,WRN helicase inh,FEN1 inhibitor,Pol iota inh
CC(C)c1ccc(S(=O)(=O)/N=C2/C=C(Sc3ncn[nH]3)C(=O)c3ccccc32)cc1,79µM*,22µM*,13µM*,32µM*,79µM*,3.5µM*
COc1cc(/C=C/c2nc3ccccc3nc2/C=C/c2cc(OC)c(OC)c(OC)c2)cc(OC)c1OC,-19%,.,.,.,-4%,25%
Cc1ccc(C(=O)N/N=C/c2ccoc2)cc1C,3%,25µM*,?,1%,9%,3%
CC(C)c1ccc(OCc2cc(=O)n3c(-c4ccccc4)csc3n2)cc1,-24%,20µM*,?,.,12%,?
Cc1ccc(C(=O)N2c3nc(-c4ccco4)nn3C3(CCCCC3)[C@@H]3CCCC[C@@H]32)cc1,5%,-1%,0%,.,6%,-2%
Cc1ccc(C(=O)C2=C(O)C(=O)N(Cc3ccco3)C2c2cccc(Br)c2)o1 (stereo not drawn),-2%,79µM*,-6%,-8%,-14%,103%
CCOC(=O)c1ccc(S(=O)(=O)Nc2nc3cc(S(=O)(=O)NC4=NCCCCC4)ccc3s2)cc1,-3%,1%,-5%,?,-8%,14µM*
Cc1cc(=O)oc2cc(OCC(=O)c3ccc4c(c3)NC(=O)CO4)ccc12,-15%,?,?,?,-30%,3.2µM*
CCc1cccc(C)c1NC(=O)C1CCN(S(=O)(=O)c2cccc3nonc23)CC1,?,?,-1%,.,89µM*,89µM*
O=C(c1cc(Br)ccc1O)N(Cc1ccco1)Cc1cccs1,0%,.,.,.,?,-6%
O=C(N/N=C/c1ccc(O)cc1O)C1CC1,0%,.,-17%,-4%,0%,-2%
CCOC(=O)c1ccccc1OCc1cc(C2Nc3ccccc3C(=O)N2c2cccc3ccccc23)ccc1OC (stereo not drawn),-23%,.,.,.,-2%,14%
Cc1[nH]c(=O)c(C(=O)/C=C/c2ccccc2F)c2c1CCCC2,-9%,-1%,?,-8%,-4%,18µM*
O=C(O)CCc1ccc(-c2ccc(F)cc2)n1Cc1ccco1,-12%,-24%,-10%,-17%,-2%,-15%
O=Cc1ccc(CS)cc1,-9%,.,.,.,10%,5%
COc1cc2nc(N3CCCN(C)CC3)nc(NC3CCNCC3)c2cc1OC,-15%,.,.,.,25µM*,?
Cc1c(C(=O)N2CCN(c3ccccc3)CC2)sc2nc3n(c(=O)c12)CCC3,-3%,?,4%,-2%,-2%,19%
COC1=CCC2([N+](=O)[O-])CN(CCO)CC1([N+](=O)[O-])C2 (stereo not drawn),-14%,0.2µM*,-9%,-4%,8%,4%
Cc1ccc(C)c(N2CCN(C(=O)c3ccc4nc(-c5ccco5)c(-c5ccco5)nc4c3)CC2)c1,-12%,-18%,-15%,-31%,-18%,?
c1coc(-c2nc3cc4ccccc4cc3nc2-c2ccco2)c1,40µM*,.,.,.,5.6µM*,8.9µM*
O=C(c1cc2nc(C3CC3)cc(C(F)F)n2n1)N1CCOCC1,79µM*,50µM*,13µM*,?,-4%,?
O=C(/C=C/C#Cc1cccc(NS(=O)(=O)c2ccccc2)c1)NO,-6%[60.1 µM],.,.,.,.,.
Cc1ncc(CO)c2c1Oc1nc(-c3ccccc3)nc(SCC(=O)Nc3cccc(C(F)(F)F)c3)c1C2,-4%,35µM*,?,.,-2%,-15%
CCCOc1ccc(-c2cccc(NS(=O)(=O)c3ccc(CC)cc3)c2)nn1,-9%[60.1 µM],0%,-22%,.,-13%,3%
CN(C)Cc1ccccc1-c1ccc2ncnc(N3CCOCC3)c2c1,-1%[60.1 µM],.,.,.,.,.
SMILES,Pol kappa inh,POLB inh,POLH inh,WRN helicase inh,FEN1 inhibitor,Pol iota inh
COC(=O)c1ccccc1NC(=O)c1cc2nc(C3CC3)cc(C(F)(F)F)n2n1,-22%,50µM*,79µM*,-5%[57.1 µM],1%,?
Cc1cc(NC(=O)CSCC(=O)N(c2ccc(F)cc2)C(C(=O)NC2CCCCC2)c2ccc(O)c(O)c2)no1 (stereo not drawn),-19%,20µM*,?,0%,-11%,?
CCOC(=O)c1c2c3c(cccc3[nH]c1=O)C(=O)c1ccccc1-2,0%,0%,?,-14%,-15%,41%
O=C(O)CN1C(=O)/C(=C\c2cccc(OCc3ccccc3F)c2)SC1=S,-12%,9%,?,-16%[57.1 µM],-10%,?
CC(C)(C)C(=O)OCOP(=O)(OCOC(=O)C(C)(C)C)C(C)(Oc1ccc(O)cc1)P(=O)(OCOC(=O)C(C)(C)C)OCOC(=O)C(C)(C)C,35µM*,.,.,.,.,.
COc1cccc(NC(=O)c2oc3ccccc3c2NC(=O)c2ccc(OC(C)C)cc2)c1,-1%,18%,-4%,.,-14%,0%
CCN(CC)c1ccc(/C=C/c2cc(Cl)nc3ccccc23)cc1,-14%,.,.,.,-22%,7%
Oc1c(C(c2ccccc2F)N2CCC3(CC2)OCCO3)sc2nc(-c3ccco3)nn12 (stereo not drawn),-5%[60.1 µM],25%,5%,.,3%,2%
COc1ccc(/C=C/c2sc3ccccc3[n+]2CCCCI)cc1OC,0%,.,.,.,-23%,?
CCOc1cccc2cc(-c3nnc(NCc4ccc5c(c4)OCO5)s3)c(=O)oc12,-7%,?,4µM*,-2%,8%,10%
COc1ccc(S(=O)(=O)N2CCN(CC(=O)c3ccc(O)c(O)c3)CC2)cc1,32µM*,?,?,-6%[11.6 µM],-11%,?
CN(C)Cc1c(O)ccc2c(=O)c(-c3ccc(Cl)cc3)coc12,-13%,-2%,-21%,-19%,1%,92%
Cc1ccc(Cl)cc1NC(=O)Cn1ncc2c(C)n(Cc3ccccc3F)c(C)c2c1=O,-32%,13µM*,?,.,-12%,?
CC1C(=O)Nc2ccc(S(=O)(=O)N3CCN(c4cccc(C(F)(F)F)c4)CC3)cc2NC1=O (stereo not drawn),-10%,?,0%,-8%[11.6 µM],17%,35µM*
CCn1c(C)cc(/C=C2\SC(=O)N(CC(=O)Nc3ccc(C)c(C)c3)C2=O)c1C,-1%,1%,-17%,5%,-2%,2%
CN(N=O)c1ccc(/C=C2\C=Cc3ccccc32)cc1,-1%,.,.,.,-3%,28%
Cc1cc(C(=O)CSc2nnc(-c3ccco3)o2)c(C)n1Cc1ccco1,-20%,45µM*,?,?,1%,?
Cc1nn(-c2ccccc2Cl)c(Cl)c1/C=N/Nc1cccc(C(=O)O)c1,-18%,-3%,-6%,-16%,-1%,-3%

# Bioassay records deposited in PubChem by National Center for Advancing Translational Sciences (NCATS).
